Compound activity from PubChem BioAssay.
This excerpt belongs to a sample that is enriched for hits.
CBX7 inh: CBX7 inhibition, primary AlphaScreen; normalised signal (fraction of DMSO) (test concentration not listed); AlphaScreen His6-CBX7 / biotin-H3K27me3 peptide binding; active compounds read low; 66,000 compounds, 1.1% hits; O95931; in the data active = normalised signal below about 0.5
Target sequence (O95931 whole entry, looked up): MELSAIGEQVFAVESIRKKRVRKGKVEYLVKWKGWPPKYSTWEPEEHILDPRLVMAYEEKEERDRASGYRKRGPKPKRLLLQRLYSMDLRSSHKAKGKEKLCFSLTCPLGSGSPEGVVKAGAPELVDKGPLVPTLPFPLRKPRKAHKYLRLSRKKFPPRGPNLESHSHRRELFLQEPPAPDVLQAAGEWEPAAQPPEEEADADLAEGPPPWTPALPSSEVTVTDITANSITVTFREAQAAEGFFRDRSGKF
* marks the source's active call; other numbers are inactive results.

SMILES	CBX7 inh
CCOC(=O)c1oc2ccccc2c1NC(=O)c1ccc(S(=O)(=O)N(C)Cc2ccccc2)cc1	1
COc1ccc(CNC(=O)c2cc3sccc3n2Cc2ccc(Cl)cc2)cc1	0.95
COc1cc(OC)c(NC2c3ccccc3C(=O)N2c2ccc(C)cn2)cc1Cl (stereo not given)	0.41*
Cc1ccc2oc(-c3cccc(NC(=O)c4ccccc4Cl)c3)nc2c1	0.92
O=C1CN(C(=O)COc2ccccc2)C(c2ccccc2)c2cc(F)ccc2N1 (stereo not given)	1
Cc1ccc(OCCN2CCN(c3ccc(C)c(C)c3)CC2)cc1	0.4*
CCOc1ccc(Nc2nc(-c3ccc(OC)c(F)c3)cs2)cc1	1
CCN(Cc1ccccc1)S(=O)(=O)c1ccc(C(=O)Nc2nnc(-c3cccc(OC)c3)o2)cc1	0.96
Cc1c(C(=O)Oc2ccccc2F)sc2ncn(Cc3ccccc3F)c(=O)c12	1.1
Cc1ccc(Nc2c(-c3cccnc3)nc3cc(C)ccn23)cc1	0.91
O=C(CS(=O)(=O)c1nc(-c2ccccc2)cn1-c1ccc(Cl)cc1)Nc1ccc(F)cc1	0.86
COc1ccc(-c2nc(-c3ccccc3)c(-c3ccc(Oc4ccccc4)cc3)[nH]2)cc1	0.47*
O=C(Nc1cccc(F)c1)C1(S(=O)(=O)c2ccc(Cl)cc2)CC1	0.98
CCc1cc(-c2onc(C(F)(F)F)c2-c2ccccc2)c(O)cc1OC	0.93
CC1CCCCN1S(=O)(=O)c1ccc(C(=O)Nc2nnc(C3CC3)o2)cc1 (stereo not given)	0.00088*
COc1ccc(CCNC(=O)c2ccc3c(c2)N(Cc2ccc(Cl)cc2)CCS3)cc1OC	0.82
Cc1ccc(Nc2nnc(-c3ccc(C)c(S(=O)(=O)NC(C)(C)C)c3)c3ccccc23)cc1	0.93
CCCc1cc(C(=O)Nc2ccc(OC)cc2OC)no1	1.2
O=C(Nc1ccc(N2CCCC2=O)cc1)c1ncn[nH]1	0.0091*
O=C(CN1C(=O)CSc2ncccc21)NCCc1ccccc1	1.2
CCOC(=O)N1CCC(Nc2c(NC3CCCC3)c(=O)c2=O)CC1	1.1
CCC(=O)Nc1nc(C)c(-c2csc(Nc3ncccn3)n2)s1	1.1
CCc1nnc(NC(=O)c2ccc(S(=O)(=O)N(CC)CC)cc2)o1	0.1*
COc1ccc(CNC(=O)C2CCCN(S(C)(=O)=O)C2)cc1 (stereo not given)	1
O=C(O)c1ccc(Nc2nc(-c3ccccn3)cs2)cc1	0.18*
SMILES	CBX7 inh
COc1ccccc1OCCSc1nc2ccc(Br)cc2[nH]1	1.1
CCCCCn1c(C(C)NC(C)=O)nc2ccccc21 (stereo not given)	1.1
Cc1ccccc1-c1nc(C(=O)N2CCCCC2)c(C)o1	1
Cc1ccc(OCc2nc(C#N)c(N3CCC(Cc4ccccc4)CC3)o2)cc1	0.6
COc1cccc(C(=O)Nc2cccc3c2C(=O)N(c2ccccc2)C3=O)c1	1.1
CCCn1c(=O)c(C(=O)NC(C)c2ccccc2)c(O)c2ccccc21 (stereo not given)	0.28*
N#Cc1nc(COc2ccccc2Cl)oc1N1CCCCCC1	0.7
O=C(C1CC1)N1CCc2cc(S(=O)(=O)N3CCN(c4ccccc4Cl)CC3)ccc21	1
COc1ccc(CNc2ncnc3c2cnn3-c2ccc(C)cc2C)cc1	0.99
Cc1nc(NCCc2ccc3c(c2)OCCO3)c2cc(-c3ccccc3)sc2n1	0.36*
CCCCNC(=O)c1ccc2nc(-c3ccco3)c(-c3ccco3)nc2c1	0.75
O=C(CC(Sc1cccc2cccnc12)c1ccc(OC(F)F)cc1)c1ccco1 (stereo not given)	0.0051*
Cc1nc2ccccn2c1-c1csc(Nc2ccc(Br)cc2)n1	1
N#Cc1nc(COc2ccccc2Cl)oc1N1CCCCC1	0.75
Cc1ccc(-n2nc(C)c3c(C)c(CCC(=O)NCCCN4CCCC4=O)c(C)nc32)cc1	1.1
CCCN1CCN(CCCNC(=O)c2cc(=O)[nH]c3ccc(S(=O)(=O)N4CCCC4)cc23)CC1	1
CCOc1ccc(NCc2nc3ccccc3n2CCOc2ccc(C)cc2)cc1	0.65
Cc1ccc(OCc2nc(C#N)c(N3CCC(C)CC3)o2)cc1	0.52
O=C1c2ccc([N+](=O)[O-])cc2C(=O)N1c1ccc2nc(-c3ccccc3)[nH]c2c1	1.1
COc1ccc(N2CCN(c3oc(COc4ccc(C)cc4)nc3C#N)CC2)cc1	0.48*
Cc1c(NC(=O)c2ccccc2F)cccc1-c1nc2cc(Cl)ccc2o1	1.1
COc1cc(Nc2nc(-c3ccccc3)cs2)c(OC)cc1Cl	0.75
COc1cc(OC)c(-n2cc(-c3ccc(OC)c(OC)c3)[nH]c2=O)cc1Cl	0.94
CCCCN(CCCC)CCNC(=O)C1CCN(Cc2nc(-c3ccc(Cl)cc3)oc2C)CC1	2
CCCCCCCCOc1ccc(C2C(N3C(=O)c4ccccc4C3=O)C(=O)N2c2ccc(C)cc2)cc1 (stereo not given)	0.95
SMILES	CBX7 inh
CC(=O)Nc1ccc2c(c1)nc(C)n2Cc1ccccc1	1.2
CCOc1ccccc1NC(=O)CSc1nccn1-c1cccc(Cl)c1	0.29*
O=C(Nc1ncc(Cc2ccccc2Cl)s1)c1cccc2ccccc12	0.9
Cc1oc(-c2ccccc2Cl)nc1Cn1c(SCc2cccc(F)c2)nc2ccncc21	0.87
Cc1ccccc1Nc1c(-c2ccc(Cl)cc2)nc2cccc(C)n12	0.94
O=C1C2=C(Nc3ccccc3SC2c2ccco2)c2ccccc21 (stereo not given)	0.39*
COc1ccc(-n2nnc3c(=O)n(Cc4ccc(Br)cc4)cnc32)cc1	0.94
O=C1c2ccccc2C(=O)N1c1cccc(-c2csc(Nc3ccc(Oc4ccccc4)cc3)n2)c1	0.74
CCOc1ccc(Nc2nc(-c3ccccn3)cs2)cc1	0.018*
COC(=O)CNc1c(-c2ccccn2)nc2cnccn12	0.98
CCOc1ccc(Nc2nc(-c3ccccc3Cl)nc3ccccc23)cc1	1.1
Cc1ccc(-c2cc(C(=O)NC3CC3)c3ccccc3n2)cc1C	1
Clc1ccc(Nc2nc(-c3ccncc3)cs2)cc1	1
Cc1ccc(Cn2cc(C(=O)c3ccccc3)c(=O)c3cc(C)ccc32)cc1	0.44*
Clc1ccc2nc(-c3ccccn3)c(Nc3ccccc3)n2c1	0.59
CCCn1c(=O)c(C(=O)NCc2cccnc2)c(O)c2ccccc21	0.96
COc1ccc(NC(=O)c2c[nH]n3c(=O)cc(C4CCN(C(=O)OC(C)(C)C)CC4)nc23)cc1Cl	0.96
Cc1ccn2c(-c3csc(Nc4ccccc4)n3)c(C)nc2c1	0.84
Fc1ccc(Nc2c(-c3ccc(Cl)cc3)nc3ncccn23)cc1	1.2
Cc1onc(-c2ccccc2)c1C(=O)Nc1ccc(S(=O)(=O)Nc2nccs2)cc1	0.92
Cc1ccc(OCc2nc(C#N)c(N3CCN(Cc4ccccc4)CC3)o2)cc1	0.46*
c1ccc(Cc2ccc(Oc3ncnc4sc5c(c34)CCCC5)cc2)cc1	1.3
